Test results: PubChem BioAssay AID488969 (Vanderbilt High Throughput Screening Facility, 2010)
In all, about 110,000 compounds were measured (“z-score”: median about -0.1, highest 2% from about 2 on). The full list was thinned out, with the highest values kept by preference. Calls of active or inactive are those of the source.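 How the source made its calls: active means z-score in the third read window above 3 or below -3; inactive means the rest.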

The compounds below were run against Metabotropic glutamate receptor 8 (Rattus norvegicus) (UniProt P70579) (assay: rat mGluR8 modulators via GIRK flux, primary screen, cell-based, thallium flux, HTS (AID 488969)). Conditions: HEK293 rat mGluR8, GIRK (G protein-gated inwardly rectifying potassium channel) thallium flux, FluoZin2; at 10 µM; stronger effect = higher value; submaximal glutamate (EC20) added with thallium.
Metabotropic glutamate receptor 8 (Rattus norvegicus), sequence (P70579 whole entry, looked up): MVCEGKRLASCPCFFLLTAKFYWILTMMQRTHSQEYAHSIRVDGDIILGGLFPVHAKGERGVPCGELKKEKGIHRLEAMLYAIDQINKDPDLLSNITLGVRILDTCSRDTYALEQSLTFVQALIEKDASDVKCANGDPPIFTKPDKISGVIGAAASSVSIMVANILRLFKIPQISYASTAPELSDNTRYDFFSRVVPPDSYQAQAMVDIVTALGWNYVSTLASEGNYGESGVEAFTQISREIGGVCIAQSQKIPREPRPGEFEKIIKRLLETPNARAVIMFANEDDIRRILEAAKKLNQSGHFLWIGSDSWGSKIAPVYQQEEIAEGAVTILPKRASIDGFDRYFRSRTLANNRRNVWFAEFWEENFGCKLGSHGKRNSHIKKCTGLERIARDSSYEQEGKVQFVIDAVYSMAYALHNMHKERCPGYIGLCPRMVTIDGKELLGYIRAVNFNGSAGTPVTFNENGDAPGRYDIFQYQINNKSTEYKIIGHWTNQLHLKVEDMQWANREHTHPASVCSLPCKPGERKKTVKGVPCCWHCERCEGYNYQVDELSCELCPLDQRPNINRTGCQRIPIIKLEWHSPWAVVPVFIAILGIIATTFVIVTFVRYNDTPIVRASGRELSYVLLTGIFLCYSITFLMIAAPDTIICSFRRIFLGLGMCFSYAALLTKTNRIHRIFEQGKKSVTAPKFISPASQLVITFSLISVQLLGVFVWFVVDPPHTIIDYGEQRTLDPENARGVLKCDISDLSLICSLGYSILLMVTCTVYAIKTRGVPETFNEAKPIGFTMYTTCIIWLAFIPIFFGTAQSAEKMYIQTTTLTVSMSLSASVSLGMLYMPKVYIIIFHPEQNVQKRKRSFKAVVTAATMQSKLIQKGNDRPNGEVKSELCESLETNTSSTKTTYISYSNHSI
For `Cc1c(NC(=O)Cn2cnc3c(=O)n(C)c(=O)n(C)c32)cccc1-c1nc2ccccc2o1`, the z-score was 0.183. With `O=C(NCc1nc2ccccc2[nH]1)c1cccc(S(=O)(=O)N2CCCC2)c1` the z-score was 2.4. For `Cc1ccc(S(=O)(=O)Nc2nc3ccccc3s2)cc1`, the z-score was -0.644. `CCC(CCC(=O)Nc1ccc(S(N)(=O)=O)cc1)C(=O)O` (stereo not drawn) was tested, and the z-score was 0.735. `O=C(O)/C=C\C(=O)Nc1ccccc1F` was tested, and the z-score was 0.0594. `COc1cc(/C=C2\SC(=S)N(Nc3ncc(C(F)(F)F)cc3Cl)C2=O)ccc1O` was tested, and the z-score was 1.29. `c1ccc(-c2cn3nc(-c4ccccc4)c(-c4ccccc4)nc3n2)cc1` gave a z-score of -1.03. `Cc1cc(C(=O)N2CCN(c3ccccc3)CC2)no1` was tested, and the z-score was 0.106. With `O=C(c1cc2nc(-c3ccco3)cc(C(F)(F)F)n2n1)N1CCN(Cc2ccccc2)CC1` the z-score was -0.1. `O=C1/C(=C/c2ccccc2)Nc2ccccc21` gave a z-score of -0.773. For `CCOC(=O)c1c(NC(=S)NCCc2ccccc2)sc2c1CC(C(C)C)OC2` (stereo not drawn), the z-score was 3.42 (active). In the case of `CCN(CC)CCCNC(=O)C1c2ccccc2Oc2ccccc21`, the z-score is reported as 0.199. Work on `CC(O)CN(C)CC/C=C1/c2ccccc2CSc2ccccc21` (stereo not drawn) yielded a z-score of 0.694. For `CCn1c2ccccc2c2cc(/C=N/n3cn[nH]c3=S)ccc21`, the z-score was 11.5 (active). `COc1ccc2nc(NC(=S)N(C)C)sc2c1` was tested, and the z-score was 14.8 (active). Work on `COc1ccccc1NC(=O)CNS(=O)(=O)c1ccccc1` yielded a z-score of -0.239. In the case of `CN=Cc1nc(-c2ccccc2)oc1O`, the z-score is reported as 1.62. `CCc1nnc(NC(=O)C2COc3ccccc3O2)s1` (stereo not drawn) gave a z-score of 0.0066. `OC(COCC(F)(F)C(F)(F)C(F)(F)C(F)F)Cn1c2ccccc2c2ccccc21` (stereo not drawn) showed a z-score of 0.164. With `CCOc1ccc(NC(=O)CC2C(=O)N(C)C(=S)N2CCCc2ccccc2)cc1` (stereo not drawn) the z-score was 0.36. For `Cc1[nH]c(=O)[nH]c(=O)c1NC(=O)c1sc2nc3c(C)cccc3cc2c1N`, the z-score was -0.256. In the case of `Cc1nc(N2CCOCC2)c(C#N)c2c1COC(C)(C)C2`, the z-score is reported as -0.387. For `COc1ccccc1N1CCN(C(=O)c2cc(-c3ccco3)on2)CC1`, the z-score was -0.34. Work on `O=C(O)CCCC(=O)Nc1ccc(Br)cc1` yielded a z-score of 0.0741. Compound `Cc1cc(-c2n[nH]c(=S)n2/N=C/c2ccc(C)s2)n[nH]1` has a z-score of -0.0648. For `CC(C)C(=O)Nc1cccc(NC(=S)NC(=O)c2ccc([N+](=O)[O-])cc2)c1`, the z-score was -0.0455. For `COc1ccc(C(=O)/C=C/c2cn(CC(O)CN3CCOCC3)c3ccccc23)cc1` (stereo not drawn), the z-score was -0.177. Compound `Cc1ccccc1Cn1ccc(NC(=O)c2nc3ncccn3n2)n1` has a z-score of -1.29. In the case of `O=C(NC1CC1)c1cc2c(s1)-c1ccccc1OC2`, the z-score is reported as -0.272. For `CN(C)S(=O)(=O)c1ccc(C(=O)Nc2nnc(-c3ccc4c(c3)CCCC4)o2)cc1`, the z-score was 5.8 (active). In the case of `CN=C1c2c(-c3ccccc3)c3cc(OC)ccc3n2CCN1C`, the z-score is reported as 4.2 (active). `Cc1cc(C)n(-c2nc(NCCC(C)C)c3c4c(sc3n2)COC(C)(C)C4)n1` gave a z-score of -0.867. With `O=C(NCCCn1ccnc1)Nc1ccc(Cl)c(Cl)c1` the z-score was 3.92 (active). `O=c1c2ccccc2nc(-c2cccc(Cl)c2)n1O` showed a z-score of 1.74. With `Cc1ccc(CC2CC(=O)N(c3nc4ccccc4n3C)C2=O)cc1` (stereo not drawn) the z-score was -0.156. Compound `COc1cc(NC(=S)Nc2cccc(Cl)c2Cl)c(OC)cc1Cl` has a z-score of 0.605. `O=C(CN1CCCC1)Nc1ccc(Oc2ccc(NC(=O)CN3CCCC3)cc2)cc1` showed a z-score of 2.7. With `CCc1ccc2[nH]c(O)c(N=Nc3nc(-c4ccccc4)cs3)c2c1` the z-score was 2.89.
